In PubChem BioAssay AID504882 (Broad Institute, 2011):
Among all 1,200 compounds or so, about 290 (24%) were called active. Another 9% or so got no clear call; they are omitted. A selection follows. Entries with a potency or affinity are not part of this list. Unmarked numbers belong to inactive results. The rule behind the calls is not given here.

Assay: LCL viability reduction – cell-based, plate reader, cherry-picks, set 2, cytotoxicity control, dose response (AID 504882);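 note: 0% = neutral control wells and -100% = positive control wells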
Settings: EBV lymphoblastoid cells (LCL) viability; series mostly up to 19.5 µM; activity change, negative = cytotoxicity: at the top concentration

Row | Structure (SMILES) | activity change, negative = cytotoxicity [%]
1 | CC(C)Oc1ccc(C(=O)Nc2nnc(SCC(=O)N3CCOCC3)s2)cc1 | 14.2
2 | COC(=O)CCNc1ccc2c(c1)OCCO2 | 21.3
3 | COc1ccc2[nH]c3c(=O)n(CCCCC(=O)N4CCC(C(N)=O)CC4)c(=S)[nH]c3c2c1 | 9.32
4 | Cc1c(/C(O)=C2/C(=O)C(=O)N(CCN3CCOCC3)C2c2ccccn2)cnn1-c1ccccc1 (centres undefined) | 12
5 | O=[N+]([O-])c1cc(/C=N\O)ccc1Oc1ccc(F)cc1 | -4.12
6 | O=[N+]([O-])c1ccc(/C=N/Nc2cc(Cl)nc(-c3ccccc3)n2)cc1 | -40.7
7 | CCOc1ccc(Nc2ncnc3ccc([N+](=O)[O-])cc23)cc1 | 10.8
8 | COc1ccc(NC(=O)COC(=O)/C=C/c2ccc(OC)c(S(=O)(=O)N3CCOCC3)c2)cc1 | 17
9 | Cc1nc(N)nc(N)c1/C=C/C(C)(C)c1ccc(Cl)cc1 | -24.8
10 | COc1cc2cc(C(=O)N3CCN(c4ccccc4OC)CC3)[nH]c2cc1OC | 3.74
11 | Cc1ccc(C(=O)NCCc2cccs2)cc1 | 4.45
12 | C=CCN1CCc2cc(O)c(O)cc2C(c2ccccc2)C1 (centres undefined) | 9.24
13 | CCON1C(=O)C2(CCCCC2)C(=O)C12C=CCCC2 (centres undefined) | 7.9
14 | Cc1nc(C)n(C(C)CNC(=O)c2ccco2)n1 (centres undefined) | 24.6
15 | COc1ccc(C(c2sc3nc(C)nn3c2O)N2CCC(C(N)=O)CC2)cc1OC (centres undefined) | 18
16 | Cc1cc(C(=O)COc2cccnc2[N+](=O)[O-])c(C)n1-c1ccccc1F | -2.29
17 | O=C(NCCc1cn2ccccc2n1)C1CCCCC1 | 48.6

Row | Structure (SMILES) | activity change, negative = cytotoxicity [%]
18 | COc1ccc(-c2cc3nc(-c4ccccc4)cc(N4CCCC(O)C4)n3n2)cc1 (centres undefined) | 7.77
19 | O=C(CCc1ccccc1Cl)N1CCN(S(=O)(=O)c2ccccc2)CC1 | 19.5
20 | CC[C@]1(C(=O)OC)[C@H]2C(=O)N(Cc3ccccc3)C(=O)[C@H]2[C@H]2CN=C(SCc3ccc(Cl)cc3)N21 | -9.77
21 | CCn1nc(C(=O)Nc2nc(-c3ccccn3)cs2)c2ccccc2c1=O | -6.58
22 | CCc1sc(C(=O)Nc2ncccc2O)cc1C | 15.5
23 | Cc1ccc2oc(C(=O)Nc3ccc(S(=O)(=O)Nc4onc(C)c4C)cc3)c(C)c2c1 | 10.1
24 | CCC(C)(C)NC(=O)C(c1ccc(F)cc1)N(CCOC)C(=O)CCC(=O)Nc1nccs1 (centres undefined) | 6.17
25 | CCOC(=O)c1c(NC(=O)C2C3CCC(O3)C2C(=O)O)sc(C)c1-c1ccc(F)cc1 (centres undefined) | 3.06
26 | CC1CCc2nc(N)c(C#N)c(-c3cccnc3)c2C1 (centres undefined) | -1.89
27 | CCSC1=C(C#N)C(c2ccc(C)o2)CC(=O)N1 (centres undefined) | 14.3
28 | Cc1cc(=O)[nH]c(=S)[nH]1 | 1.02
29 | COc1ccc(S(=O)(=O)N2CCN(C(=S)NCC3CCCO3)CC2)cc1OC (centres undefined) | 0.386
30 | CCOc1ccc(N/C=C/C(=O)c2ccccc2)cc1 | -11.9
31 | Cc1c(NC(=O)c2cccc(NC(=O)COc3ccccc3C#N)c2)c(=O)n(-c2ccccc2)n1C | 25.6
32 | Cn1cc(S(=O)(=O)N2CCN(C(=O)c3ccco3)CC2)c(=O)n(C)c1=O | 12.2
33 | CSc1oc(-c2ccc(F)cc2)nc1S(=O)(=O)c1ccc(F)cc1 | 17.1
34 | C=CCN1CCN(C(CC(C)C)c2nnnn2CCOC)CC1 (centres undefined) | 24.7
